In all, about 39,000 compounds went through this assay and about 3,300 (8.5%) were called active. The sample as a whole holds a higher share of actives than the screen did.
The molecules below were run on HepG2 (assay: cytotoxicity call (relative viability < 0.9)). Conditions: 10 µM.

Structure (SMILES)	cytotoxicity call
Cc1ccc(S(=O)(=O)Nc2cccc3c2O[C@H](CN(C)C(=O)Nc2ccc(C(F)(F)F)cc2)[C@H](C)CN([C@H](C)CO)C3=O)cc1	inactive
C#CC1(OC(C)=O)CCC2C3CCC4=CC(=O)CCC4C3CCC21C (configuration not stated)	inactive
CN(C)c1ccsc1C(=O)NN	inactive
C[C@@H]1CN([C@H](C)CO)C(=O)c2cc(NC(=O)Cc3ccccc3)ccc2O[C@@H](C)CCCCO[C@@H]1CN(C)Cc1ccc(C(=O)O)cc1	inactive
Cc1noc(C)c1S(=O)(=O)N(C)C[C@H]1Oc2ccc(NC(=O)Cc3cn(C)c4ccccc34)cc2CC(=O)N([C@@H](C)CO)C[C@H]1C	inactive
COc1ccc(S(=O)(=O)Nc2ccc3c(c2)CC(=O)N([C@@H](C)CO)C[C@H](C)[C@@H](CN(C)Cc2ccc(Cl)c(Cl)c2)O3)cc1	inactive
C[C@H](CO)N1C[C@H](C)[C@H](CN(C)Cc2ccc(C(F)(F)F)cc2)Oc2c(NC(=O)Nc3cccc4ccccc34)cccc2C1=O	inactive
C[C@@H]1CCCCO[C@H](CN(C)Cc2ccc(Cl)c(Cl)c2)[C@H](C)CN([C@@H](C)CO)C(=O)c2cc(NS(C)(=O)=O)ccc2O1	active
C[C@@H]1CCCCO[C@@H](CN(C)C(=O)Cc2ccccc2)[C@@H](C)CN([C@@H](C)CO)C(=O)c2cc(NC(=O)Nc3ccc4c(c3)OCO4)ccc2O1	inactive
Cc1ccc(S(=O)(=O)Nc2ccc3c(c2)CC(=O)N([C@@H](C)CO)C[C@@H](C)[C@@H](CN(C)Cc2ccc(Oc4ccccc4)cc2)O3)cc1	inactive
C[C@@H]1CCCCO[C@@H](CN(C)Cc2ccc(Cl)c(Cl)c2)[C@H](C)CN([C@@H](C)CO)C(=O)c2cc(NC(=O)c3ccccc3)ccc2O1	active
CCc1ccc(/C=C2\SC(=O)N(CCCCCCNC(=O)c3ccc(Nc4ccc([N+](=O)[O-])c5nonc45)cc3)C2=O)cc1	inactive
CC(C)NC(=O)N(C)C[C@@H]1Oc2ccc(NS(=O)(=O)c3cn(C)cn3)cc2C(=O)N([C@@H](C)CO)C[C@H]1C	inactive
Cc1cc(C(=O)N2CCCC[C@@H]2CCOc2cccc(CN(C)Cc3cccc4cccnc34)c2)c(=O)[nH]c1C	inactive
CC(C)N1CC=C[C@@]23O[C@@H]4C=CCOC(=O)[C@@H]4[C@H]2C(=O)N(CCCCCO)[C@@H]3C1=O	inactive
C[C@H]1CN([C@@H](C)CO)C(=O)Cc2cc(NC(=O)Cc3cn(C)c4ccccc34)ccc2O[C@@H]1CN(C)C	inactive
C[C@@H]1CN([C@@H](C)CO)C(=O)Cc2cc(NC(=O)Nc3cccc4ccccc34)ccc2O[C@@H]1CN(C)Cc1ccc(Oc2ccccc2)cc1	inactive
C[C@@H]1CN([C@@H](C)CO)C(=O)c2cc(NC(=O)Nc3ccc(F)cc3)ccc2O[C@@H](C)CCCCO[C@@H]1CN(C)Cc1ccccc1	active
C[C@@H]1CN([C@H](C)CO)C(=O)Cc2cc(NS(=O)(=O)c3ccccc3)ccc2O[C@@H]1CN(C)Cc1ccc(Oc2ccccc2)cc1	active
O=C(C[C@@H]1CC[C@@H]2[C@H](COC[C@@H](O)CN2S(=O)(=O)c2ccccc2)O1)NCCN1CCCC1	inactive
C[C@@H]1CN([C@@H](C)CO)C(=O)c2cc(NC(=O)NC3CCCCC3)ccc2O[C@@H](C)CCCCO[C@H]1CN(C)Cc1ccc(C(=O)O)cc1	inactive
O=C(C1=C[C@@H](c2ccsc2)C[C@@H](OCCCCO)O1)N1CCN(Cc2ccc3c(c2)OCO3)CC1	inactive
COc1ccc(S(=O)(=O)Nc2ccc3c(c2)CC(=O)N([C@H](C)CO)C[C@H](C)[C@@H](CN(C)Cc2ccc(Oc4ccccc4)cc2)O3)cc1	inactive
COc1ccc(NC(=O)N(C)C[C@@H]2OCCCC[C@@H](C)Oc3ccc(NC(=O)c4ccccc4)cc3C(=O)N([C@H](C)CO)C[C@H]2C)cc1	active
CCN[C@H]1CCS(=O)(=O)C1	inactive

— the antibiotic and cytotoxicity screens of Wong et al. (2023)
